The nature of assay [1]: E. coli DRC41 culture turbidity changes, primary screen, E. coli filamentation inducer project, strain DRC41, OD650, 48 h (AID 1152).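 Also: E. coli MC1000 strain DRC41 lacking acrAB efflux pump and sulA.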 As to conditions: E. coli DRC41 (acrAB sulA), higher = more signal, called active from +8 up or from −8 down.
Assay [2] in a line: small-molecule binders of probe aLefty1, primary screen, biochemical, small-molecule microarray, 635/667 nm fluorescence (AID 1153).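 Also: score merges spot fluorescence with signal-to-noise ratio from the scanned slide images.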 Particulars: higher = more signal.
The nature of assay [3]: PSAC antagonists in infected red cells, primary screen, cell-based, P. falciparum Indochina, OD700, 1 h (AID 1154). Particulars: P. falciparum Indochina infected RBC osmotic lysis, higher = more signal, called active from +8 up or from −8 down.
The nature of assay [4]: PSAC antagonists in infected red cells, primary screen, cell-based, P. falciparum Indochina, OD700, 2 h (AID 1155).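 Also: lysis reports solute entry through the parasite surface anion channel PSAC; channel blockers reduce lysis of infected cells.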 As to conditions: P. falciparum Indochina infected erythrocytes, osmotic lysis OD700; higher = more signal, called active from +8 up or from −8 down.
The nature of assay [5]: osmotic lysis modulators in infected erythrocytes, primary screen, PSAC antagonist project, cell-based, P. falciparum Indochina, OD700, 3 h (AID 1156). Particulars: higher = more signal, called active from +8 up or from −8 down.
Assay [6] can be described thus: PSAC antagonists in infected red cells, primary screen, cell-based, P. falciparum Indochina, OD700, 18 h (AID 1157). As to conditions: P. falciparum Indochina infected erythrocytes, osmotic lysis OD700, 18 h; higher = more signal, called active from +8 up or from −8 down.
The nature of assay [7]: modulators of S6 phosphorylation in cells, primary screen, cell-based, A549, cytoblot, luminescence, serum-stimulated (AID 1158).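 Also: serum-stimulated A549 lung adenocarcinoma cells; signal is phosphorylated S6 detected by cytoblot immunostaining with HRP secondary.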 As to conditions: A549 phospho-S6 cytoblot, 5 h, higher = more signal.
Assay [8] has as its target NADPH oxidase 2 (Homo sapiens) (UniProt P04839). The experiment in a line: NOX2-dependent H2O2 signal modulators, primary screen, NOX inhibitor project, cell-based, HEK293-NOX2, PMA-stimulated, Amplex Red fluorescence (AID 1159). Also: test concentration not given here. As to conditions: 45 min, higher = more signal, called active from +8 up or from −8 down.
Assay [9] concerns the target NADPH oxidase 4 (Homo sapiens) (UniProt Q9NPH5). As to the kind of experiment: NOX4-dependent H2O2 signal modulators, primary screen, NOX inhibitor project, cell-based, HEK293-NOX4, tetracycline-induced, Amplex Red fluorescence (AID 1160). Particulars: 45 min, higher = more signal, called active from +8 up or from −8 down.
Assay [10] has as its target NADPH oxidase 5 (Homo sapiens) (UniProt Q96PH1). As to the kind of experiment: NOX5-dependent H2O2 signal modulators, primary screen, NOX inhibitor project, cell-based, HEK293-NOX5, Amplex Red fluorescence (AID 1161). As to conditions: HEK293-NOX5, ionomycin, 45 min, higher = more signal.
The nature of assay [11]: A549 cell viability effects, profiling panel, calcein-AM fluorescence, 48 h, basal (AID 1162). Also: test concentration not given here. Particulars: higher = more signal.
The nature of assay [12]: adipocyte viability effects, profiling panel, cell-based, 3T3-L1 adipocytes, calcein-AM fluorescence, 48 h, basal (AID 1163). Also: test concentration not given here. Particulars: 3T3-L1 adipocytes viability, higher = more signal.
Assay [13] can be described thus: HepG2 cell viability effects, profiling panel, calcein-AM fluorescence, 48 h, basal (AID 1164). Also: test concentration not given here. Particulars: higher = more signal.
A short description of assay [14]: MM1S cell viability effects, profiling panel, calcein-AM fluorescence, 48 h, basal (AID 1165).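 Also: viability of MM1S multiple myeloma cells under basal unstimulated conditions; test concentration not given here.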 Particulars: higher = more signal.
A short description of assay [15]: basal RPMI8226 viability, no added stimulus, profiling panel, cell-based, calcein-AM fluorescence, 48 h, PK04 Diversity Set (AID 1166).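 Also: cells grown under basal conditions without added stimulus; test concentration not given here.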 Particulars: RPMI8226 myeloma viability, higher = more signal.
Assay [16] in a line: basal HepG2 mitochondrial membrane potential changes, profiling panel, cell-based, JC-1 fluorescence, 24 h, 100 nL compound (AID 1167). Also: test concentration not given here. As to conditions: higher = more signal.
Assay [17] in a line: basal 3T3-L1 adipocyte mitochondrial potential changes, profiling panel, cell-based, JC-1 fluorescence, 3T3-L1 adipocytes, 24 h, 100 nL compound (AID 1168). Also: test concentration not given here. As to conditions: JC-1 mitochondrial fluorescence, higher = more signal, called active from +8 up or from −8 down.
Assay [18] is described as follows: basal RPMI8226 mitochondrial membrane potential changes, profiling panel, cell-based, JC-1 fluorescence, 24 h, 100 nL compound (AID 1169). Also: test concentration not given here. As to conditions: RPMI8226 myeloma, JC-1 mitochondrial potential fluorescence, higher = more signal.
A short description of assay [19]: basal MM1S mitochondrial membrane potential changes, profiling panel, cell-based, JC-1 fluorescence, 24 h, 100 nL compound (AID 1170). Also: test concentration not given here. Particulars: higher = more signal.
A short description of assay [20]: A549 lung cancer cell viability effects, profiling panel, resazurin fluorescence, 24 h, PK04 Diversity Set (AID 1171). Also: test concentration not given here. As to conditions: higher = more signal, called active from +8 up or from −8 down. (Alamar Blue is a resazurin reagent that responds to reducing activity.)

Calls of active or inactive are those of the source.

NADPH oxidase 4 (Homo sapiens), sequence (Q9NPH5 whole entry, looked up): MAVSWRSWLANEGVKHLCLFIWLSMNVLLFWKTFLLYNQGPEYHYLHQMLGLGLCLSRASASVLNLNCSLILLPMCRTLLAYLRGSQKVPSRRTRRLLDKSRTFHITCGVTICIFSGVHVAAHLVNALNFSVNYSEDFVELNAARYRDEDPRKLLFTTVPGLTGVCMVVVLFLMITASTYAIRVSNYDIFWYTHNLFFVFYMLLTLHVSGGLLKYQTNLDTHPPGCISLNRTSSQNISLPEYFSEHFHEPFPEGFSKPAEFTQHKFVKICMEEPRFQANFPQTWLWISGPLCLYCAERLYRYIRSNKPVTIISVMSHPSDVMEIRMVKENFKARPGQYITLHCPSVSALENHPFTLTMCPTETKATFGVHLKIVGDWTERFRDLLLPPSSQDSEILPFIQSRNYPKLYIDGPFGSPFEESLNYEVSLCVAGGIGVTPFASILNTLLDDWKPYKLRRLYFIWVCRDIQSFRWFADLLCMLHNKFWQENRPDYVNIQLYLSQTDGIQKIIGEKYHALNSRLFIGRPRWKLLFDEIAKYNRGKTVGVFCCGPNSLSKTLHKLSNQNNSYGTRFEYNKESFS
NADPH oxidase 5 (Homo sapiens), sequence (Q96PH1 whole entry, looked up): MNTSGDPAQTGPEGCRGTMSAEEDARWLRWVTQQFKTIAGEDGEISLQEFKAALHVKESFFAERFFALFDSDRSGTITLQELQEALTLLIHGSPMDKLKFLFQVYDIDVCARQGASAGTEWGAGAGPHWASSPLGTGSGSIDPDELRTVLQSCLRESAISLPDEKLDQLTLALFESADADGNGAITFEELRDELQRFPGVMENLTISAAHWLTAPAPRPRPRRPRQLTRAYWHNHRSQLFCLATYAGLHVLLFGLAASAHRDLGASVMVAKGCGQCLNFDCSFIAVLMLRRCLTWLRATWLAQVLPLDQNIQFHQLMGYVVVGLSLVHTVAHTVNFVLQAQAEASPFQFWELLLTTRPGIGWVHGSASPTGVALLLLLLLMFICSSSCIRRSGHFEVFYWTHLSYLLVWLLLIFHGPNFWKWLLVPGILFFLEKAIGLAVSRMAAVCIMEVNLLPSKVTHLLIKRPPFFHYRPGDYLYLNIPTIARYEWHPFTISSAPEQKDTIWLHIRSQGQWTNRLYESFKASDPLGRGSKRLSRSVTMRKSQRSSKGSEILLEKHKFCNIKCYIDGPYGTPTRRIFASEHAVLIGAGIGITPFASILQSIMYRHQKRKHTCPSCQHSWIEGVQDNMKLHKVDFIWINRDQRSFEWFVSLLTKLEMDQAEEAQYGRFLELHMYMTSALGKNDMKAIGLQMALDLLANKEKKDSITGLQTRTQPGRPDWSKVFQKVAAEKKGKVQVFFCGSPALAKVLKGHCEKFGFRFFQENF
NADPH oxidase 2 (Homo sapiens), sequence (P04839 whole entry, looked up): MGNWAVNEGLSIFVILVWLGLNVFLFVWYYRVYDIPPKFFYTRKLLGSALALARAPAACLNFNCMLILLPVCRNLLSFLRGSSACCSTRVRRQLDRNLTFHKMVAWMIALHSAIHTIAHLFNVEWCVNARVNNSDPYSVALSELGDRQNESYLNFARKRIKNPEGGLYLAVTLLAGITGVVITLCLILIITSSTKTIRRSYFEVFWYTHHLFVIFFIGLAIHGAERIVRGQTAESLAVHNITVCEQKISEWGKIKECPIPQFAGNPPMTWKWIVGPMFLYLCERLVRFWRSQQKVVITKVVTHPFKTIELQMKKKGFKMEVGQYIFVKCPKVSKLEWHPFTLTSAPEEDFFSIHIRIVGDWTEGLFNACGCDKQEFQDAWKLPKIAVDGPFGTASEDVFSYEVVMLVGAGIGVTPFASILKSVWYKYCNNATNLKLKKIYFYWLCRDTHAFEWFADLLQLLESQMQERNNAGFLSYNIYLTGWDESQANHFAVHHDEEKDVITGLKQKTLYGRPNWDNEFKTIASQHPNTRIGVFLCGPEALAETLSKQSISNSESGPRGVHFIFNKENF

For `CCOC(=O)C1=CC[C@@H](c2ccccc2)N(S(=O)(=O)c2ccc(C)cc2)[C@H]1c1ccc(C#N)cc1`, the z-score is -1.38 (inactive) in assay [1]; 1.92 (inactive) in assay [3]; 0.858 (inactive) in [4]; 0.224 (inactive) in [5]; 0.705 (inactive) in [6]; -0.882 in [7]. For the same compound, the z-score is 0.428 (inactive) in [8]; -1.1 (inactive) in [9]; 0.0836 in assay [10]; 0.423 in assay [11]; -0.574 in assay [12]; -0.178 in assay [13]. Besides, the z-score in assay [14] was -0.306; in assay [15], -0.973; in assay [16] it was 0.51; in assay [17], -1.12 (inactive); in assay [18], 0.124; in assay [19], -0.725. Further, the z-score in assay [20] is 1.39 (inactive). In [2], this compound registered a composite z-score of 0.161.
Consider `C=C(CCCC)C(=O)CC[C@H](OC(C)=O)c1ccc(CO)o1`, for which the z-score in assay [1] was 0.33 (inactive); in [3], 2.26 (inactive); in assay [4], -0.43 (inactive); in assay [5], 0.25 (inactive); in assay [6], -1.8 (inactive); in assay [7], 0.612. Moreover, the z-score in assay [8] was 0.184 (inactive); in [9] it was 0.209 (inactive); in assay [10] it was -1.32; in assay [11], -0.0395; in assay [12], 1.87; in assay [13], -0.576. Besides, the z-score in assay [14] is -1.65; in [15], -0.0314; in assay [16], 0.299; in [17], 1.14 (inactive); in assay [18], 0.0658; in assay [19], 0.376. Also, the z-score in assay [20] was -0.485 (inactive). Also, in assay [2], the composite z-score is 0.929.
Take `CC(C)NC(=O)[C@@]1(c2ccc([N+](=O)[O-])cc2)CC(=O)N(C(C)C)[C@@H]1c1ccc(CO)cc1`: the z-score in assay [1] was 1.58 (inactive); in assay [3], 1.93 (inactive); in assay [4], -0.672 (inactive); in assay [5] it was -0.641 (inactive); in assay [6] it was -0.945 (inactive); in [7] it was 1.31. The z-score in assay [8] was -0.379 (inactive); in assay [9], 0.354 (inactive); in assay [10] it was 0.0654; in assay [11], 1.19; in [12], 0.63; in [13] it was 0.959. For the same compound, the z-score in assay [14] is 0.385; in [15], 1.38; in [16], 0.763; in [17], 0.481 (inactive); in assay [18], -1.03; in assay [19], -0.228. The z-score in assay [20] was -1.1 (inactive). The same compound displayed a composite z-score in assay [2] of -0.82.
`O=C1C2C=CC(C(O)c3ccc(-c4ccccc4)s3)N(Nc3ccccc3F)C2C(=O)N1c1ccccc1` (stereo not given): the z-score was -1.69 (inactive) in assay [1]; 4.17 (inactive) in assay [3]; 1.66 (inactive) in assay [4]; 0.8 (inactive) in assay [5]; 1.27 (inactive) in [6]; -0.501 in [7]. Besides, the z-score in [8] was -0.49 (inactive); in assay [9] it was -4.68 (inactive); in assay [10] it was -3.41; in assay [11], -1.07; in assay [12] it was -0.0797; in assay [13], -0.297. Besides, the z-score in assay [14] is -0.0003; in assay [15], -1.3; in [16], -2.29; in assay [17], -1.57 (inactive); in assay [18], -0.35; in assay [19], -0.0666. The z-score in assay [20] is -1.7 (inactive). This compound gave a composite z-score in assay [2] of 0.282.
On to `COc1ccc(C#Cc2ccc3c(c2)[C@]2(C(=O)N3)[C@H](C(=O)N3CCN(c4ncccn4)CC3)[C@H]3C(=O)O[C@H](c4ccccc4)[C@H](c4ccccc4)N3[C@@H]2c2ccc(O)cc2)cc1`, for which the z-score in [1] was -0.475 (inactive); in assay [3] it was 1.5 (inactive); in [4], 1.59 (inactive); in assay [5], 0.474 (inactive); in assay [6] it was 0.686 (inactive); in assay [7], -0.2. The z-score in [8] is 1.25 (inactive); in assay [9] it was -0.171 (inactive); in [10], -0.146; in assay [11], -0.125; in assay [12], 0.583; in assay [13] it was 0.804. The z-score was -0.156 in assay [14]; -0.404 in assay [15]; -1.11 in [16]; 1.08 (inactive) in assay [17]; -0.899 in [18]; -0.427 in [19]. The z-score in assay [20] was -0.164 (inactive). The same compound came in with a composite z-score in assay [2] of 0.583.
In the case of `C=C(C(=O)CC[C@@H](OC(C)=O)c1ccc(OCCO)cc1)C(C)C`, the z-score in assay [1] is 0.0045 (inactive); in assay [3], 3.04 (inactive); in [4], 0.584 (inactive); in assay [5] it was 0.652 (inactive); in assay [6], 0.332 (inactive); in assay [7], -0.579. In addition, the z-score in assay [8] was -1.37 (inactive); in assay [9], -1.21 (inactive); in [10], -1.77; in assay [11] it was -0.382; in [12] it was -0.0315; in [13], 0.185. Further, the z-score in [14] was -1.06; in assay [15], 0.16; in assay [16] it was -0.637; in assay [17], -0.191 (inactive); in [18] it was 0.0885; in assay [19], 0.109. In addition, the z-score in [20] is -0.222 (inactive). For the same compound, in assay [2], the composite z-score was -0.142.
For `COCCCNC(=O)[C@]1(Cc2ccccc2N=[N+]=[N-])N=C(c2ccc(OCCCO)cc2)O[C@@H]1c1ccccc1CN=[N+]=[N-]`, the z-score in [1] was 0.871 (inactive); in [3], 28.1 (active); in assay [4], 21.2 (active); in assay [5], 3.17 (inactive); in [6], 2.71 (inactive); in assay [7] it was 1.97. Moreover, the z-score was -0.888 (inactive) in assay [8]; 0.4 (inactive) in assay [9]; -0.209 in [10]; -1.02 in assay [11]; 1.63 in [12]; -1.77 in assay [13]. Moreover, the z-score was -2.98 in assay [14]; -4.11 in assay [15]; 1.46 in assay [16]; -0.683 (inactive) in [17]; -1.2 in assay [18]; -0.495 in assay [19]. Besides, the z-score in [20] was -1.2 (inactive). The compound also had a composite z-score in assay [2] of 0.766.
For `CN1C(=O)C2C=CC(C(O)C(C)(C)C)N(Nc3ccccc3)C2C1=O` (stereo not given), the z-score in assay [1] was -1.06 (inactive); in assay [3] it was 0.931 (inactive); in assay [4], 1.05 (inactive); in [5], 0.156 (inactive); in assay [6] it was 1.12 (inactive); in assay [7] it was -1.04. Further, the z-score in assay [8] is -1.09 (inactive); in assay [9], -3.48 (inactive); in assay [10], -1.54; in assay [11] it was -0.398; in assay [12] it was -1.31; in [13] it was 0.19. Also, the z-score is 0.235 in assay [14]; -1.08 in [15]; -1.16 in [16]; -0.398 (inactive) in [17]; -0.476 in [18]; -0.178 in [19]. Also, the z-score in [20] is -0.463 (inactive). In addition, the composite z-score in assay [2] was -0.0838.
For the compound `[N-]=[N+]=NCc1ccccc1C[C@]1(C(=O)N2CCOCC2)N=C(c2ccc(OCCCO)cc2)O[C@H]1c1ccccc1`, the z-score in [1] is 1.07 (inactive); in [3], 29.4 (active); in [4], 24.2 (active); in assay [5] it was 0.785 (inactive); in assay [6], 1.5 (inactive); in [7], 1.57. The z-score in [8] is -1.95 (inactive); in [9] it was -0.399 (inactive); in assay [10] it was -1.32; in assay [11], -0.55; in assay [12], -0.0649; in [13], -1.56. Further, the z-score in [14] is -2.06; in assay [15], -4.4; in assay [16], -0.155; in assay [17], -0.296 (inactive); in assay [18], -1.16; in assay [19], -2.08. For the same compound, the z-score in assay [20] is -0.832 (inactive). Further, in assay [2], the composite z-score stood at 0.208.

(Values after PubChem BioAssay.)
